# An excerpt weighted towards active compounds, which were near 7.3% of everything screened.
# ELG1 genotox: qHTS screen for small molecules that induce genotoxicity in human embryonic kidney (HEK293T) cells expressing luciferase-tagged ELG1. actives 1.3% (n = 330,000). HEK293T ELG1-luciferase reporter, luminescence, 16 h. Potency, µM (series often up to 46 µM), inactives show at the top dose activity change, positive = activation, actives largely listed as activators; also: % of control where 0% means no effect; nearly all actives have a fitted effect of over 60% in size
#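 Genotoxic stress is detected as increased luminescence from luciferase-tagged ELG1 in HEK293T cells, measured with ONE-Glo after a 16 hr treatment at 37 °C.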
# FLuc counter: qHTS profiling assay for firefly luciferase inhibitor/activator using purifed enzyme and Km concentrations of substrates (counterscreen for miR-21 project). purified FLuc, Km substrates, luminescence inhibition. Potency, µM (top dose mostly 57.5 µM), for inactives: at the top dose activity change, negative = inhibition, most hits filed as inhibitors. actives 6.9% (n = 360,000);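 also: plate controls were vehicle for no effect and reference inhibitor for full effect; nearly all actives have a fitted effect of over 55% in size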
# Target sequence (P08659 whole entry, looked up): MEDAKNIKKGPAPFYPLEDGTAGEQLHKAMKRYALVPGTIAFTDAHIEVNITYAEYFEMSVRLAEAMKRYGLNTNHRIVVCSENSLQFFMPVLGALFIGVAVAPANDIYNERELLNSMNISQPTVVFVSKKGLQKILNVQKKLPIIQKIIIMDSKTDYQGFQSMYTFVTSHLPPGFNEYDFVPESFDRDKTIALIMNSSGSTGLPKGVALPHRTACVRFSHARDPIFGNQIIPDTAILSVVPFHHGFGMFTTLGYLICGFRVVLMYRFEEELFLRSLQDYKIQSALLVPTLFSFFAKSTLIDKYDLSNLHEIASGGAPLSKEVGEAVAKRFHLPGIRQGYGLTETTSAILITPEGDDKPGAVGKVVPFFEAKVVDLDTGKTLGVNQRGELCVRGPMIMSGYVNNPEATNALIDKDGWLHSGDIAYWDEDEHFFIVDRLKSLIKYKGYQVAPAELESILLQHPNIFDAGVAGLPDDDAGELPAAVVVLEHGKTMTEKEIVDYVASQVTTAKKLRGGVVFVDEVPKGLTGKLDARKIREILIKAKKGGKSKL
#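 Purified P. pyralis luciferase, 10 nM final, with Km-level 10 uM D-luciferin and 10 uM ATP in 50 mM Tris acetate pH 7.5, 10 mM Mg acetate, 0.01% Tween-20, 0.05% BSA; 6-point qHTS titration about 60 µM downward; luminescence read.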
# NPC1 promoter act: qHTS Assay for NPC1 Promoter Activators | Huh7 NPC1 promoter luciferase reporter, 24 h | Potency, µM (series often up to 9.22 µM), inactives show at the highest dose activation, hits mostly activators | actives 2.4% (n = 320,000); also: % of control where 0% means no effect; nearly all actives have a fitted effect of over 60% in size
#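 Luminescence from an NPC1 promoter-driven luciferase reporter in stably transfected Huh7 cells was measured after 24 h compound treatment at 37 °C, followed by 10 min ambient incubation with luciferase detection reagent.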
# p53 reactivation: qHTS assay for re-activators of p53 using a Luc reporter; H1299 p53-A138V BP100-luciferase reporter, luminescence, 24 h; Potency, µM (doses to about 92.2 µM), for the others: at the top dose activity change, positive = activation, most hits filed as activators; actives 0.063% (n = 320,000); AID 504706, 2011; also: % of control where 0% means no effect; nearly all actives have a fitted effect of over 45% in size
#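 H1299 (p53-null), stable ts p53-A138V + BP100-Luc; 1000 cells/well, Opti-MEM/10% FBS; cpd 4 pt, 1:5; 24 h, 37 deg C, 5% CO2; detection reagent 10 min RT; luminescence.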
# SMN2 splice up: qHTS Assay for Enhancers of SMN2 Splice Variant Expression. HEK293 SMN2-luciferase splicing reporter, luminescence, 30-36 h. Potency, µM (titrated, usually from 46.1 µM), for inactives: at the top dose activity change, positive = activation, actives largely listed as activators. actives 2.8% (n = 210,000). AID 1458, 2008; also: % of control where 0% means no effect; nearly all actives have a fitted effect of over 55% in size
#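 HEK293 cells carry an SMN2 […]–luciferase reporter in which exon 7 inclusion puts luciferase in frame. Cells were plated 10-12 h before compound addition, then incubated 30-36 h at 37C. ONE-Glo luminescence was read; sodium butyrate at 4.5 mM final served as control.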
# Rab9 prom act: qHTS Assay for Rab9 Promoter Activators; Huh7 Rab9 promoter-luciferase reporter, luminescence, 24 h; Potency, µM (highest dose often 9.22 µM), for the others: at the highest dose activation, negative = inhibition, hits mostly activators; actives 2.8% (n = 320,000); AID 485297, 2010; also: % of control where 0% means no effect; nearly all actives have a fitted effect of over 60% in size
#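 Luminescence from Amplite-detected luciferase (10 minutes, ambient) reports Rab9 promoter activation. Before that, stable Rab9-luciferase Huh7 cells (1500/well, reduced-serum OP-MEM I plus 10% FBS) were exposed to compound for 24 hours at 37C.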
# The depositor's hits bear a star; ? = inconclusive; / = no result given; [ ] = another dose, or the depositor's remark. Calls follow the shape of the dose curve; as a rule, active = well fitted curve in the direction sought with a large enough effect; inconclusive = small, poorly fitted or top-dose-only effect, or another doubt; inactive = no such curve, though single readings can be large; an effect the other way counts as inactive or inconclusive. Potency is read from the fitted curve at half-maximal effect.
SMILES,ELG1 genotox,FLuc counter,NPC1 promoter act,p53 reactivation,SMN2 splice up,Rab9 prom act
O=C(O)c1cnn(-c2nc(-c3ccc(F)cc3)cs2)c1C(F)(F)F,14%,21µM*,28%,-1%,27%,?
CCc1ccc(-c2nc(CS(=O)CC(=O)O)c(C)o2)cc1 (centres undefined),?,21µM*,24%,0%,/,?
Cc1ccccc1OCC(=O)Nc1ccc2c(c1)OCCO2,?,9.5µM*,3.5µM*,16%,/,2.8µM*
Cc1oc(-c2cc(F)ccc2F)nc1CN1CCN(c2ncnc3ccccc23)CC1,-8%,27µM*,6%,7%,/,0%
CCc1ccc(OCC(=O)Nc2ccncc2)c(Br)c1,?,3.4µM*,1%,8%,/,0%
Oc1ccc(C=Nc2ccccc2-c2nc3ccccc3[nH]2)c(O)c1,?,4.8µM*,?,?,14µM*,?
O=C(NCCOc1ccccc1)c1ccccc1NC(=O)C1CCCO1 (centres undefined),9%,?,4µM*,18%,11µM*,2.2µM*
CCc1ccc(-n2c(=O)c3c4c(sc3n(CC(=O)NC(C)CC)c2=O)CCCC4)cc1 (centres undefined),/,-5%,/,/,1%,/
Nc1nc2sc3c(c2c(=O)s1)CCCC3,16µM*,11µM*,29%,17%,?,?
Cc1ccc(C2C(C#N)=C(N)Oc3c2sc2ccccc32)o1 (centres undefined),?,13µM*,0%,12%,5%,1%
COc1ccc(CCNC(=O)Cn2nnc(-c3cccc(C(F)(F)F)c3)n2)cc1OC,/,-1%,/,/,0%,/
O=C(NCCc1cn2ccccc2n1)c1ccccc1F,1%,2%,0%,1%,-14%,0%
COc1cc(C(=O)OCC(=O)c2ccccc2)cc2c1OCCO2,-3%,?,16%,10%,/,16%
O=C(COc1ccc(Br)cc1)N1CCc2ccccc21,?,9.5µM*,?,12%,/,2.8µM*
CCCCCC/C=C/c1ccc(OC)c([C@H]2[C@H]3C=CC[C@@H](C)[C@@H]3C(=O)N2Cc2ccccc2)c1,-5%,0%,-8%,1%,/,-6%
COC(=O)c1cccn(CC(=O)c2ccc(Cl)cc2Cl)c1=O,5%,15µM*,0%,-2%,7%,-6%
CCOc1cccc(/C=N/NC(=O)c2cc(-c3cccn3C)n[nH]2)c1O,?,15µM*,-35%,?,/,-52%
O=C(CCS(=O)(=O)c1nc(-c2ccc3c(c2)OCO3)cc(C(F)(F)F)n1)Nc1ccc(F)c(Cl)c1,/,-10%,/,/,-15%,/
O=C(Nc1ccccc1C(=O)O)c1cccc(N2C(=O)c3ccccc3C2=O)c1,-7%,?,2%,2%,/,0%
O=C(CNC(=O)Cc1ccccc1)NCC(=O)OCc1ccc(C(=O)c2ccccc2)cc1,-1%,-3%,0%,-8%,-2%,-30%
CCOC(=O)c1ccc(NC(=O)CCc2c(C)nc3c(c(C)nn3C)c2C)cc1,/,-8%,/,/,1%,/
O=C(CSCc1ccccc1)N1CCN(c2ccc(F)cc2)CC1,-2%,-18%,13%,?,-2%,14%
CC1=NN(c2ccccc2)C(=O)/C1=C\c1c(C)[nH]n(-c2ccccc2)c1=O,-3%,?,3%,4%,-22%,0%
CC(=O)c1c(C)[nH]c(-c2ccccc2)c1C,?,?,2%,-6%,?,-5%
COc1ccc(-c2nc(CSCC(=O)N3CCN(c4ccccc4F)CC3)c(C)o2)cc1,/,-18%,/,/,-65%,/
SMILES,ELG1 genotox,FLuc counter,NPC1 promoter act,p53 reactivation,SMN2 splice up,Rab9 prom act
CC(C)(C)c1ccc(C(=O)c2c[nH]c(C(=O)NCCCn3ccnc3)c2)cc1,1%,19µM*,24%,7%,-50%,5%
CC(C)C1N=C(c2ccc3c(c2)OCO3)CC(c2ccccc2O)N1 (centres undefined),18%,11µM*,?,?,-1%,?
Cc1cccn2c1nc(=S)n2C(=O)c1ccco1,?,0.67µM*,?,?,?,1.4µM*
COc1ccc2c(c1)C(c1ccc([N+](=O)[O-])cc1)=NNC(c1ccco1)=N2,-2%,13µM*,0%,1%,-27%,-2%
COc1ccc(N=Cc2cccc(C)c2O)cc1Cl,2%,27µM*,-4%,-30%,7%,10%
CCCOc1ccc(CNC(=O)Cc2cccs2)cc1,?,19µM*,?,?,/,?
CC(=O)c1cccc(NC(=S)NC(=O)c2ccc(C)cc2Cl)c1,12%,15µM*,24%,8%,?,?
Cc1nc2cc(NC(=O)CS(=O)(=O)c3ccc(F)cc3)ccc2s1,12%,?,18%,11%,/,20%
O=C1CCCN1CCC(=O)N1CCCC(CO)(Cc2ccccc2)C1 (centres undefined),8%[9.26 µM],17µM*,?,28µM*,/,3.5µM*
O=C(Nc1ccc(N2CCCC2)cc1)c1cccc(Cl)c1Cl,10%,1%,?,?,/,?
O=C(c1ccncc1)N1CCC2(CC1)CCN(c1ccccn1)CC2,/,/,/,/,-65%,/
CNc1nc(-c2ccc(N(C)C)cc2)nc2ccccc12,/,/,/,/,10%,/
O=C(NNS(=O)(=O)c1ccc([N+](=O)[O-])cc1)C(=O)Nc1cccc(C(=O)O)c1,4%,17µM*,1%,12%,/,11%
C/C(=N\NC(=O)c1ccc(Br)cc1)c1ccccc1,?,3.4µM*,0.56µM*,9%,13µM*,1.3µM*
CC(=O)c1ccc(OCCCOc2cccc3cccnc23)cc1,-7%,-12%,-9%,9%,/,-2%
COc1ccc(C)c2sc(NC(=O)C3=COCCO3)nc12,16µM*,5.4µM*,14%,2%,?,15%
COc1ccc(CNC(=O)C(Cc2ccccc2)NS(=O)(=O)c2ccc3c(c2)CCN3C(C)=O)cc1 (centres undefined),/,-13%,/,/,3%,/
CC1(C(=O)OCC(=O)Nc2ccccc2)CC1(Cl)Cl (centres undefined),13%,17µM*,?,?,-11%,?
O=C(COC(=O)c1cc(-c2ccccc2)nc2ccccc12)Nc1ccc2c(c1)OCO2,1%,?,-2%,-1%,10%,-2%

# Screening data (PubChem)
